In PubChem BioAssay AID1159580 (chemical genetic matrix, 2015):
Out of some 5,500 compounds screened, about 2,000 (36%) were called active. About 18% were inconclusive and are not listed. No stated cut-off is given here; in the data, active means normalized growth mostly below about 0.91 (no sharp cut-off); inconclusive means no clear call, values can overlap the other calls; inactive means mostly above about 0.92. The list shows a part of the results.

Assay: chemical genetic growth profiling, strain panel (AID 1159580);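 further: tested at 20 µM; growth read once vehicle control cultures reached saturation at 30 °C; 1 = growth at the plate median or of vehicle wells; lower values mean less growth of the strain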
Details: S. cerevisiae deletion strains, growth OD
[1] = locus YAL013W, strain DEP1, hits give low values
[2] = locus YJR075W, strain HOC1, hits give low values
[3] = locus YMR307W, strain GAS1, hits give low values
[4] = locus YNL153C, strain GIM3, hits give low values
[5] = locus YNL322C, strain KRE1, hits give low values
[6] = locus YAL040C, strain CLN3, hits give low values
[7] = locus YCL061C, strain MRC1 (second series), hits give low values
[8] = locus YDR150W, strain NUM1, hits give low values
[9] = locus YDR363W, strain ESC2, hits give low values
[10] = locus YER002W, strain NOP16, hits give low values
[11] = locus YGR078C, strain PAC10, hits give low values
[12] = locus YNL175C, strain NOP13, hits give low values
[13] = locus YNL197C, strain WHI3, hits give low values
[14] = locus YNL224C, strain SQS1, hits give low values
[15] = locus YOR083W, strain WHI5 (second series), hits give low values

Measured: normalized growth

CCC1C2CC3C4N(C)c5ccccc5C45CC(C2C5OC(C)=O)N3C1OC(C)=O (configuration not stated)
inactive: [1] 1.01 | locus YBR021W, strain FUR4, hits give low values 1.01 | locus YBR229C, strain ROT2, hits give low values 1 | locus YCL029C, strain bik1, hits give low values 1.02 | locus YDL035C, strain GPR1, hits give low values 1.02 | locus YDL074C, strain BRE1, hits give low values 1.04 | locus YDL101C, strain DUN1, hits give low values 1.01 | locus YDL134C, strain PPH21, hits give low values 1.02 | locus YDL185W, strain tfp1, hits give low values 1.02 | locus YDL192W, strain arf1, hits give low values 1.01 | locus YDR101C, strain arx1, hits give low values 1.01 | locus YDR162C, strain NBP2, hits give low values 1.01 | locus YDR318W, strain mcm21, hits give low values 1.01 | locus YDR388W, hits give low values 1.03 | locus YDR502C, strain sam2, hits give low values 1.02 | locus YEL061C, strain CIN8, hits give low values 1.01 | locus YER110C, hits give low values 1.03 | locus YER155C, strain BEM2, hits give low values 1 | locus YER167W, strain BCK2, hits give low values 1.02 | locus YGL078C, strain dbp3, hits give low values 1 | locus YGL086W, strain mad1, hits give low values 0.997 | locus YGL248W, strain PDE1, hits give low values 1.01 | locus YGR135W, strain pre9, hits give low values 1.01 | locus YGR252W, strain gcn5, hits give low values 1.02 | locus YHR030C, strain SLT2, hits give low values 1.02 | locus YHR079C, strain IRE1 (second series), hits give low values 1 | locus YHR094C, strain hxt1, hits give low values 1.01 | locus YHR129C, strain ARP1, hits give low values 1.02 | locus YHR200W, strain rpn10, hits give low values 1.02 | locus YIL066C, strain RNR3, hits give low values 1.02 | locus YIL073C, strain SPO22, hits give low values 1.08 | locus YIL125W, strain kgd1, hits give low values 1.03 | locus YIR030C, strain dcg1, hits give low values 1.01 | locus YJL095W, strain BCK1, hits give low values 1.01 | locus YJL134W, strain LCB3, hits give low values 1.02 | locus YJL168C, strain set2, hits give low values 1.02 | locus YJL187C, strain SWE1 (second series), hits give low values 1.01 | locus YJR043C, strain POL32, hits give low values 1.01 | [2] 1.04 | locus YKL009W, strain mrt4, hits give low values 1.02 | locus YKL068W, hits give low values 1 | locus YKL085W, strain MDH1 (second series), hits give low values 0.995 | locus YKL085W, strain MDH1, hits give low values 0.995 | locus YKR001C, strain vps1, hits give low values 1.03 | locus YLR039C, strain RIC1, hits give low values 1.07 | locus YLR058C, strain SHM2, hits give low values 1.01 | locus YLR102C, strain apc9, hits give low values 1.03 | locus YLR262C, strain YPT6, hits give low values 1.09 | locus YLR268W, strain sec22, hits give low values 1.02 | locus YLR330W, strain CHS5, hits give low values 1.02 | locus YLR342W, strain FKS1 (second series), hits give low values 1.03 | locus YLR371W, strain rom2, hits give low values 1.01 | locus YLR418C, strain cdc73, hits give low values 1.04 | locus YML016C, strain PPZ1, hits give low values 1.01 | locus YML032C, strain rad52, hits give low values 1.02 | locus YML124C, strain tub3, hits give low values 1.01 | locus YMR078C, strain ctf18, hits give low values 0.999 | locus YMR223W, strain ubp8, hits give low values 1.01 | locus YMR263W, strain SAP30, hits give low values 1.01 | [3] 0.992 | locus YNL067W, strain RPL9B, hits give low values 1.02 | locus YNL128W, strain TEP1, hits give low values 1.01 | [4] 1 | locus YNL233W, strain BNI4, hits give low values 1.02 | locus YNL250W, strain rad50, hits give low values 1.01 | locus YNL271C, strain bni1, hits give low values 1.01 | locus YNL298W, strain CLA4, hits give low values 1.02 | locus YNL307C, strain MCK1, hits give low values 1.02 | [5] 1.01 | locus YNR052C, strain pop2, hits give low values 1.02 | locus YOL006C, strain TOP1, hits give low values 1.14 | locus YOL012C, strain htz1 0.814 | locus YOL147C, strain pex11, hits give low values 1.02 | locus YOR061W, strain CKA2, hits give low values 1.01 | locus YOR069W, strain VPS5, hits give low values 1.01 | locus YOR136W, strain idh2, hits give low values 1.02 | locus YOR144C, strain elg1, hits give low values 1.01 | locus YOR184W, strain ser1, hits give low values 1.01 | locus YOR316C, strain cot1, hits give low values 1.02 | locus YPL055C, strain LGE1, hits give low values 1.04 | locus YPR119W, strain clb2, hits give low values 1 | locus YPR141C, strain kar3, hits give low values 1.01 | locus YPR163C, strain tif3, hits give low values 1.02 | locus YPR167C, strain met16, hits give low values 1.01 | strain wtn01, hits give low values 1.04

CO[C@H]1CC=C2CCN3CCC4=C(CC(=O)OC4)[C@]23C1
inactive: [6] 0.99 | [7] 1 | [8] 1.01 | [9] 1.07 | [10] 1.01 | [11] 1.01 | [2] 1.01 | [3] 0.999 | [4] 0.981 | [12] 1.01 | [13] 1.03 | [14] 0.997 | [5] 0.998 | [15] 1.06

Nc1ccn([C@H]2CC[C@@H](CO)O2)c(=O)n1
inactive: [1] 1.01 | [6] 1.01 | [7] 0.988 | [8] 0.994 | [9] 1.01 | [10] 0.987 | [11] 0.989 | [3] 0.993 | [4] 1.04 | [12] 1 | [13] 1 | [14] 0.997 | [15] 1.01
